Earlier results on 16 compounds are cited in PubChem BioAssay AID977611.

For orientation: Kd means the free concentration of one partner at which half of the binding sites on the other are occupied at equilibrium, for simple one-to-one binding.

In all, about 3,900 compounds went through this assay and about 3,900 (100%) were called active. The limit is not given here; nearly all actives have Kd up to about 4200 µM. So high a share suggests a set chosen from earlier hits. The list shows a part of the results. Positions of bridges follow the written chain, without caps; N, C: chain ends. Bridge positions count the residues as written; N and C are the ends. Non-standard residues stand in square brackets, D forms with d. Square brackets hold non-standard residues; d marks the D form. Residues, ends and D or L forms follow the SMILES beside them. Peptide text beside a SMILES is read from it. Orn(CH(NH2)2) = NC(N)NCCC[C@H](N)C(=O)O

The nature of the series: PubChem AID 977611. Particulars: PDB protein-ligand complexes, literature Kd.

With `OC[C@H]1O[C@H](O[C@H]2[C@@H](O)[C@@H](CO)O[C@@H](O[C@H]3[C@H](O)[C@@H](O)[C@H](O)O[C@@H]3CO)[C@@H]2O)[C@H](O)[C@@H](O)[C@H]1O`, under “protein: PA-I GALACTOPHILIC LECTIN, PDB entry 2vxj”, the Kd was 68000 nM (active).

With `O=P(O)(O)OC[C@H]1OC(O[C@@H]2O[C@H](CO)[C@@H](O)[C@H](O)[C@H]2O)[C@H](O)[C@@H](O)[C@@H]1O` (some centres not stated), for the setting “protein: trehalose operon repressor, PDB entry 1BYK”, the Kd is 10000 nM (active).

Consider `OC[C@H]1CNC[C@@H](O[C@H]2O[C@H](CO)[C@@H](O)[C@H](O)[C@@H]2O)[C@@H]1O`, for which, under “protein: GLYCOSYL HYDROLASE FAMILY 71 BxGH99, PDB entry 4v27”, the Kd was 217 nM (active).

On to `CC(=O)N[C@@H](C)C(=O)N[C@@H](CC(C)C)C(=O)N[C@H]1CSSC[C@@H](C(=O)N[C@@H](CCC(N)=O)C(=O)N[C@@H](Cc2ccccc2)C(=O)N[C@H](C(=O)N[C@@H](CCC(=O)O)C(N)=O)C(C)C)NC(=O)[C@H](Cc2ccc(O)cc2)NC(=O)[C@H](Cc2c[nH]c3ccccc23)NC(=O)[C@H](CCCNC(N)N)NC(=O)[C@H](CC(=O)O)NC(=O)[C@H](C(C)C)NC(=O)[C@H](CCCNC(N)N)NC(=O)[C@@H]2CCCN2C(=O)[C@H](CC(=O)O)NC(=O)[C@H](CC(=O)O)NC1=O` (Ac-ALCDDP[Orn(CH(NH2)2)]VD[Orn(CH(NH2)2)]WYCQFVE-NH2; disulfide 3-13), for which the Kd (protein: des-gla factor viia (heavy chain), PDB entry 1dva) is 8.5 nM (active).

Turning to `CC[C@H](C)[C@H](NC(C)=O)C(=O)N[C@@H](CO)C(=O)N[C@@H]1C(=O)N[C@@H](CCCN=C(N)N)C(=O)N[C@H]2CCCCNC(=O)CC[C@@H](C(=O)O)NC(=O)[C@@H]3CCC(=O)OC[C@H](NC(=O)[C@@H]4CCCN4C(=O)[C@H](Cc4ccc(O)cc4)NC2=O)C(=O)N[C@@H](CC(=O)O[C@@H]1C)C(=O)N[C@@H](Cc1c[nH]c2ccccc12)C(=O)N3` (Ac-ISTRKYPSDWEE-OH; ester 3-9, 8-11; lactam 5-12), the Kd (protein: Bovine Cationic trypsin, PDB entry 4ktu) is 685 nM (active).

Turning to `C[C@@H]1NC(=O)[C@@H]2CSSC[C@H](NC(=O)CN)C(=O)N[C@@H](CSSC[C@@H](C(N)=O)NC(=O)[C@H](CCCNC(N)N)NC(=O)[C@H](Cc3c[nH]c4ccccc34)NC1=O)C(=O)N[C@@H](CO)C(=O)N[C@@H](CC(=O)O)C(=O)N1CCC[C@H]1C(=O)N[C@@H](CCCNC(N)N)C(=O)N2`, the Kd (protein: A-AChBP, PDB entry 2byp) was 0.88 nM (active).

`CC(C)C[C@H]1NC(=O)[C@@H](Cc2c[nH]c3ccccc23)NC(=O)[C@@H](CCC(N)=O)NC(=O)[C@@H](Cc2c[nH]c3ccccc23)NC(=O)[C@@H](CCC(=O)O)NC(=O)[C@H]2CCCN2C(=O)[C@@H](Cc2ccc(O)cc2)NC(=O)[C@@H](CC(=O)O)NC(=O)[C@H](NC(=O)[C@@H](C)NC(=O)CNC(=O)[C@H](N)CCCCN)CSSC[C@H](C(=O)N[C@H](C)C(=O)N[C@H](C)C(=O)O)NC1=O`: the Kd (protein: gp41 N-peptide, PDB entry 2r5b) is 2.5 nM (active) and the Kd (protein: gp41 N-peptide, PDB entry 2r5d) was 0.07 nM (active).

On to `CC[C@H](C)[C@H](N)C(=O)N[C@H](C(=O)NCC(=O)NCC(=O)N[C@H]1CSSC[C@@H](C(=O)O)NC(=O)[C@H](CCC(=O)O)NC(=O)[C@H](CCC(=O)O)NC(=O)[C@H](CCCN=C(N)N)NC(=O)[C@H](CC(=O)O)NC(=O)[C@H](CCSC)NC(=O)[C@H](Cc2c[nH]c3ccccc23)NC(=O)[C@H](Cc2ccc(O)cc2)NC(=O)[C@@H]2CCCN2C1=O)[C@@H](C)CC` (H-IIGGCPYWMDREEC-OH; disulfide 5-14), for which, where the note is “protein: Hepatocyte growth factor HGF-Beta V495, PDB entry 4o3u”, the Kd is 400 nM (active).

As for `CC(C)C[C@H](NC(=O)[C@@H]1CSSC[C@@H]2NC(=O)[C@H](CC(N)=O)NC(=O)[C@@H](N)CSSC[C@H](NC(=O)[C@H](CC(C)C)NC(=O)[C@H](Cc3ccccc3)NC(=O)[C@H]([C@@H](C)O)NC(=O)[C@H](CCC(=O)O)NC(=O)[C@@H]3CCCN3C(=O)[C@H](C)NC(=O)[C@H](CCCCN)NC2=O)C(=O)N[C@@H](Cc2ccc(O)cc2)C(=O)N[C@@H](Cc2c[nH]c3ccccc23)C(=O)N[C@@H](CCCNC(N)N)C(=O)N1)C(=O)N[C@@H](CCC(N)=O)C(=O)N[C@@H](Cc1c[nH]cn1)C(N)=O` (H-CNCKAPETFLCYW[Orn(CH(NH2)2)]CLQH-NH2; disulfide 1-11, 3-15), the Kd (protein: E3 ubiquitin-protein ligase Mdm2, PDB entry 3iux) is 25.1 nM (active).

Turning to `N#Cc1c(O)c2c(-c3ccc(Br)cc3)c(Br)sc2[nH]c1=O`, the Kd (protein: 5'-AMP-activated protein kinase catalytic subunit AMPK alpha1-belta1-gamma1, PDB entry 4qfs) is 900 nM (active).

Take `N#Cc1c(O)c2c(-c3ccc(-c4ccccc4O)cc3)c(Cl)sc2[nH]c1=O`: the Kd (protein: 5'-AMP-activated protein kinase catalytic subunit AMPK alpha1-belta1-gamma1, PDB entry 4qfr) is 7.4 nM (active).

Take `Cc1nc2c(=O)[nH]c(=O)[nH]c2n(C[C@H](O)[C@H](O)[C@H](O)CO)c1=O`: the Kd (protein: Major histocompatibility complex class I-related gene protein, PDB entry 4l4v) was 1650 nM (active).

Regarding `CCNc1cc2c(cc1C)C(c1ccccc1C(=O)OCC)c1cc(C)c(NCC)cc1O2`, the Kd (protein: Putative regulatory protein, PDB entry 3vvz) was 26400 nM (active).

`C[C@@H](O)CN1CC2=C(C1)c1ccccc1Nc1ccccc12`: for the setting “protein: Renin, PDB entry 4gj9”, the Kd is 500000 nM (active).

Consider `CC[C@H](C)[C@H](NC(=O)CNC(=O)[C@H](CCC(N)=O)NC(=O)[C@@H](NC(=O)[C@H](CC(N)=O)NC(=O)[C@@H](N)CC(=O)O)[C@@H](C)CC)C(=O)N[C@H](C(=O)N[C@@H](CCCCN)C(=O)N1CCC[C@H]1C(=O)N[C@@H](C)C(=O)N[C@H](C(=O)N[C@@H](CCCNC(N)N)C(=O)N[C@@H](CCCNC(N)N)C(=O)N[C@@H](CC(C)C)C(=O)N[C@@H](C)C(=O)N[C@@H](CCCNC(N)N)C(=O)N[C@@H](CCCNC(N)N)C(=O)NCC(=O)O)[C@@H](C)CC)[C@@H](C)O` (H-DNIQGITKPAI[Orn(CH(NH2)2)][Orn(CH(NH2)2)]LA[Orn(CH(NH2)2)][Orn(CH(NH2)2)]G-OH), for which the Kd (protein: Histone-binding protein RBBP7, PDB entry 3cfv) was 900 nM (active).

As to `CC[C@H](C)[C@H](NC(=O)CNC(=O)[C@@H](N)CCC(N)=O)C(=O)N[C@H](C(=O)N[C@@H](CCCCN)C(=O)N1CCC[C@H]1C(=O)N[C@@H](C)C(=O)N[C@H](C(=O)N[C@@H](CCCNC(N)N)C(=O)N[C@@H](CCCNC(N)N)C(=O)N[C@@H](CC(C)C)C(=O)N[C@@H](C)C(=O)N[C@@H](CCCNC(N)N)C(=O)N[C@@H](CCCNC(N)N)C(=O)NCC(=O)O)[C@@H](C)CC)[C@@H](C)O` (H-QGITKPAI[Orn(CH(NH2)2)][Orn(CH(NH2)2)]LA[Orn(CH(NH2)2)][Orn(CH(NH2)2)]G-OH), the Kd (protein: Histone-binding protein RBBP7, PDB entry 3cfs) was 1100 nM (active).
